# Compound activity: PubChem BioAssay, several laboratories
# Shown are actives, neighbours in structure and some others; about 2.8% of the full set was active somewhere.
# TRPM1 prom inh – MITF TRPM1 promoter inhibition in SK-MEL-5 cells | SK-MEL-5 TRPM1 promoter luciferase, 24 h | 0.83% of 330,000 active | inhibition, % at 12.5 µM | AID 488899;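 active = mean inhibition across replicates of 60% or more, whatever share of single replicates reaches that level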
# HIF-2a inh – inhibitors of HIF-2a; 786-0 RCC cells HIF-2a reporter, luciferase luminescence, overnight; inhibition, % at 18.8 µM; 0.72% of 360,000 active;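 active = inhibition of the luminescence signal of 40% or more relative to plate controls, in a single-dose primary screen at 18.75 µM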
# Peg3 prom inh – inhibitors of Peg3 promoter | 1.7% of 360,000 active | inhibition, % at 20 µM | HeLa PEG-Prom luciferase reporter, luminescence, overnight;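 active = inhibition of at least 50% at 20 µM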
# KKLEB tox – counter-screen for CF NF-kB inhibitors: cytotoxicity; activity change (cytotoxicity), % at 5 µM; KKLEB CF airway cells viability, ATPlite luminescence, overnight; active compounds read low; cells stimulated with P. aeruginosa culture filtrate; 0.36% of 360,000 active; AID 602141;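 active = corrected activity change at or below -50% at 5 µM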
# CF NFkB inh – inhibitors of cystic fibrosis induced NF-kB; 0.86% of 360,000 active; KKLEB NF-kB-GFP reporter, PAF-induced, GFP fluorescence overnight; AID 588850; inhibition, % at 5 µM;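 active = at least 50% inhibition at 5 µM, scaled per plate between neutral and stimulator controls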;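 note: PAF is a Pseudomonas aeruginosa culture filtrate used as stimulus; plate controls were PAF-stimulated DMSO wells for no effect and unstimulated DMSO wells for full effect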
# Shn3 inh set2 – Schnurri-3 reporter inhibition in Clone20 osteoblasts; 0.52% of 360,000 active; Clone20 osteoblast Shn3 3'UTR firefly luciferase, 24 h; inhibition, % at 12.5 µM;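 active = mean inhibition of at least 75% with every replicate also reaching 75%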;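 note: 0% = median of neutral control wells and 100% = pilot-screen positive control compound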
# * hit, by the source's call; . = not tested or not shown; ! = repeats disagree.
SMILES,TRPM1 prom inh,HIF-2a inh,Peg3 prom inh,KKLEB tox,CF NFkB inh,Shn3 inh set2
CC(C)n1cnc2c(NCc3ccc(S(N)(=O)=O)cc3)nc(NCc3ccc(S(N)(=O)=O)cc3)nc21,8,4,-11,-3,-12,-3
O=C(COC(=O)c1ccc2c(c1)C(=O)N(c1cccc3ncccc13)C2=O)c1ccc(Cl)cc1,48,0,13,4,-7,-1
COc1ccc(Br)cc1C(=O)Nc1cccc(-c2nnc(-c3ccco3)o2)c1,-7,1,53*,-21,18,62
CNc1nc(-c2ccc3c(c2)CCN3C(=O)CC(C)(C)C)c(C)s1,.,-111,-59,2,0,8
CCN(c1ccccc1)S(=O)(=O)c1cc(NC(=O)Nc2ccccc2C#N)ccc1Cl,-8,26,33,-6,7,2
N=c1c2c(n(Cc3ccc([N+](=O)[O-])cc3)c3c1CCC3)CCCC2,6,6,13,7,-4,2
O=C1C(Cl)=C(NCc2cccnc2)C(=O)c2ccccc21,98*,14,2,-6,37,-9
O=C(/C=C\Nc1ccccc1Br)c1ccc2c(c1)OCO2,44,-28,-32,-75*,-7,34
C[C@@H]1Cc2c(O)c(O)cc(O)c2C(=O)O1,-3,10,0,10,0,4
CC(C)(C)NC(=O)CN(C(=O)c1snc(C(=O)NC2CCCCC2)c1N)c1ccccc1F,8,25,2,3,5,35
O=C(O)[C@@H](O)[C@H](O)C(=O)O,0,2,-1,-61*,4,10
COc1ccccc1C(=O)Nc1ccnn1C1CCN(C2CCCCC2)CC1,.,4,10,-3,18,-11
CCOC(=O)CNC(=O)C1(NC(=O)CNC(=O)OCc2ccccc2)CCCC1,0,-9,-12,7,-20,91*
Cc1ccc(N2CC(C(=O)N3CCC(C(=O)Nc4nnc(C(C)(C)C)s4)CC3)CC2=O)cc1 (stereo not drawn),-10,12,25,2,11,11
O=[N+]([O-])/C=C/c1c(OCc2ccccc2)ccc2ccccc12,98*,95*,101*,-54*,61*,.
COc1nc(NCCc2ccc(OC)c(OC)c2)nc(OC)n1,-3,13,8,2,1,-9
Cc1ccc(C)c(N2CCN(S(=O)(=O)c3ccc4[nH]c(=O)ccc4c3)CC2)c1,.,12,11,1,2,94*
CC(C)CNc1ncnc2c1ncn2[C@H]1CN(C2CCCC2)C[C@@H](CO)O1,.,10,-1,-1,19,10
CCOC(=O)N1CCC(NS(=O)(=O)c2ccc(NC(C)=O)c(Cl)c2)CC1,.,24,9,0,5,30
O=C(NCC1CC1)c1cc(-c2ccccc2)nn1CC1CC(c2cccc([N+](=O)[O-])c2)=NO1 (stereo not drawn),7,-8,22,-10,-8,15
CC(=O)Nc1cccc(C(=O)N2CCN(S(=O)(=O)c3ccc(C4CCCCC4)cc3)CC2)c1,10,13,13,-6,-14,17
COc1ccc(-n2c(CNc3ccc(C)cc3)nnc2SCC(=O)Nc2nc(-c3ccccc3)cs2)cc1,4,2,36,-30,6,3
Cc1ccc2nc(-c3ccccc3)nn2c1,42,20,43,-10,-17,47
O=c1c2ccccc2sn1-c1ccc(Cl)cc1,.,-240,-128,-10,64*,9
COc1cc2c(c(OC)c1OC)-c1ccc(SC)c(=O)cc1C(NC=O)CC2 (stereo not drawn),64*,22,-14,-32,48,6
SMILES,TRPM1 prom inh,HIF-2a inh,Peg3 prom inh,KKLEB tox,CF NFkB inh,Shn3 inh set2
COCCN(C(=O)C1CCCC1)c1c(N)n(Cc2ccccc2)c(=O)[nH]c1=O,10,15,-1,5,8,0
CC[C@@H](C(=O)[C@@H](C)[C@@H](O)[C@H](C)CCc1ccc(C)c(O)c1C(=O)O)[C@H]1O[C@](CC)([C@H]2CC[C@](O)(CC)[C@H](C)O2)C[C@@H]1C,40,-48,94*,-51*,76*,92*
O=C1C(=Cc2ccccn2)CCc2ccccc21,.,-77,-72,-5,61*,-53
COc1ccc(C(CNC(=O)c2cccc(S(=O)(=O)N3CCCCC3)c2)N2CCCC2)cc1 (stereo not drawn),-31,11,-3,8,2,5
O=C(OCCN1C(=O)c2cccc3c(N4CCOCC4)ccc(c23)C1=O)c1ccccc1Cl,41,3,35,-5,10,86*
COc1ccccc1Nc1c2ccccc2nc2ccccc12,19,17,88*,-26,-40,45
O=C(Cc1cccc(C(F)(F)F)c1)Nc1ccccc1,1,-13,-10,13,-17,-3
CCCc1nc2c3ccccc3ccn2c1Cc1cccc(F)c1,.,-251,-245,-9,-10,-50
CCN(CC)C(=O)C1CCN(S(=O)(=O)c2ccc3oc4ccccc4c3c2)CC1,26,-11,15,-3,-6,86*
N#CC1=C(N)C(C#N)(C#N)C(c2cccnc2)C2CC(c3ccccc3)CC=C12 (stereo not drawn),5,16,12,-22,69*,14
OCCOCCN1CCN(C2=Nc3ccccc3Sc3ccccc32)CC1,1,-17,-15,-1,34,-2
Cc1cccc(N2CCN(C(=O)c3ccc4nc(-c5ccco5)c(-c5ccco5)nc4c3)CC2C)c1 (stereo not drawn),21,15,63*,15,6,14
Cc1ccc(-n2nc(C)c3c(C)c(CCC(=O)Nc4ccc(CN5CCCC5)cc4)c(C)nc32)cc1,65*,-1,68*,-14,27,-1
C[C@H]1COC2=C1C(=O)C(=O)c1c2ccc2c1CCCC2(C)C,84*,-50,48,-3,57*,9
O=c1c2c(-c3ccccc3)csc2nc2c3ccccc3c(NCCN3CCOCC3)nn12,6,-101,108*,-10,-18,-9
CCCN1C(=O)C(=O)c2cc(C)ccc21,-15,3,-4,5,-1,-2
O=C(Nc1ccc(S(=O)(=O)Nc2nccs2)cc1)c1cccc(N2C(=O)c3ccccc3C2=O)c1,-11,4,-12,-4,-5,5
CCOC(=O)c1c(S(=O)(=O)NCC(=O)N2CCN(c3ccc(F)cc3)CC2)c(C)n(C)c1C,-1,5,3,6,-4,-16
Cc1ccc(NC(=S)N/N=C/c2c(Cl)cccc2Cl)c(C)c1,-9,-145,-103,-8,50*,23
Cc1csc(NC(C)c2nc3cc(Cl)c(Cl)cc3n2CCCO)n1 (stereo not drawn),-5,19,2,-6,-4,-14
Cc1ccc2[nH]c3c(=O)n(CC(=O)Nc4ccccc4N4CCN(C)CC4)ncc3c2c1,-5,-4,53*,-7,16,0
COc1ccc(C(=O)/C(C#N)=N/Nc2cccc([N+](=O)[O-])c2)cc1,12,-67,29,-47,54*,9
